For orientation: Inhibition means the relative decrease from the control value, in per cent.

The record followed here is ChEMBL document CHEMBL4296183, “CO-ADD screening of NIH NCI Natural Product Set III” (2020).

Each structure is given as a SMILES string.

The subject of the assay is Staphylococcus aureus. The experiment in a line: Antibacterial activity against Staphylococcus aureus MRSA ATCC 43300 (CO-ADD:GP_020); MIC in CAMBH media using NBS plates, by Resazurin F(560/590). In kind it is functional. The note with it: Concentration 20 uM, ASSAY_TEST Inhibition of Bacterial Growth, detection method Resazurin, Fluorescence (ex560/em590), MEDIA CAMHB, plate type 384well, CORNING #3640, time 18 hr. A general note: Alamar Blue is a resazurin reagent that responds to reducing activity.
With `CC(=O)Oc1ccc2ccc(=O)oc2c1OC(C)=O`, the Inhibition is listed as 18.68%.

In the case of `CCC1OC(=O)C(C)C(OC2CC(C)(O)C(O)C(C)O2)C(C)C(O)C(C)(O)CC(C)C(=O)C(C)C(O)C1C` (stereo not given), the Inhibition is listed as -9.59%.

In the case of `COc1cc([C@@H]2c3cc4c(cc3[C@@H](OC3OC5CO[C@@H](c6cccs6)OC5C(O)C3O)[C@H]3COC(=O)[C@H]23)OCO4)cc(OC)c1O` (stereo not given in full), the Inhibition is listed as 7.05%.

As for `O=c1oc2cc(O)ccc2c2oc3cc(O)ccc3c12` [COUMESTROL], the Inhibition is 0.36%.

Consider `CC1(C)CCCC2(C)C3=C(CCC12)C(=O)OC3` (stereo not given), for which the Inhibition was found to be 10.53%.

Consider `CC[C@]1(O)C[C@H]2CN(CCc3c([nH]c4ccccc34)[C@@](C(=O)OC)(c3cc4c(cc3OC)N(C=O)[C@H]3[C@@](O)(C(=O)OC)[C@H](OC(C)=O)[C@]5(CC)C=CCN6CC[C@]43[C@@H]65)C2)C1.O=S(=O)(O)O` [VINCRISTINE SULFATE], for which the Inhibition is given as -14.43%.

For the compound `CC(=O)CCCCn1c(=O)c2c(ncn2C)n(C)c1=O` [PENTOXIFYLLINE], the Inhibition is 0.21%.

For the compound `CN1CCc2cc3c(cc2C(=O)Cc2ccc4c(c2C1)OCO4)OCO3.Cl` [PROTOPINE HYDROCHLORIDE], the Inhibition was 14.82%.

Regarding `O=c1oc2c(O)c(O)cc3c(=O)oc4c(O)c(O)cc1c4c23` [ELLAGIC ACID], the Inhibition is listed as -17.94%.

Turning to `COc1ccc2c(c1OC)C(=O)O[C@@H]2[C@H]1c2c(cc3c(c2OC)OCO3)CCN1C` [NOSCAPINE], the Inhibition is 1.91%.

With `CCCCCc1cc(O)cc2c1Oc1cc(O)cc(C(=O)CCCC)c1C(=O)O2`, the Inhibition was found to be 23.6%.

In the case of `COC(=O)C1C(O)CCC2CN3CCc4c([nH]c5ccccc45)C3CC21` (stereo not given), the Inhibition is 7.76%.

`COc1ccc(C2CC(=O)c3c(O)cc(OC4OC(CO)C(O)C(O)C4OC4OC(C)C(O)C(O)C4O)cc3O2)cc1O` (stereo not given): the Inhibition was found to be 15.96%.

In the case of `CC1(C)CC23C4COC(=O)C2CCC1C3CC4=O` (stereo not given), the Inhibition worked out at 5.56%.

Regarding `CC1(C)C(=O)N2c3ccccc3C3(CC(N4C(=O)c5ccccc5C4=O)C(=O)O3)C2N1C(=O)OCc1ccccc1` (stereo not given), the Inhibition is -7.98%.

Regarding `COC(=O)NC1C(C)OC(OC2C/C=C(/C)C3C=CC4C(OC5CC(OC6CCC(OC7CC(O)C(OC8CCC(O)C(C)O8)C(C)O7)C(C)O6)C(OC(C)=O)C(C)O5)C(C)CC(C)C4C3(C)/C(O)=C3/C(=O)OC4(CC(C=O)=CC(O)C4/C=C\2C)C3=O)CC1(C)[N+](=O)[O-]` (stereo not given), the Inhibition was -21.61%.

For `C=C1C(=O)O[C@@H]2[C@H]3O[C@]3(C)CC/C=C(\C)CC[C@@H]12`, the Inhibition was -12.66%.

As for `CC(C)=CC(=O)OC1C2C(C)C(=O)OC2C(O)C(C)C2C=CC(=O)C21C` (stereo not given), the Inhibition is listed as 8.65%.

On to `COc1cc2c(c(OC)c1OC)-c1ccc(OC)c(=O)cc1[C@@H](NC(C)=O)CC2` [COLCHICINE], for which the Inhibition is on record as -2.4%.

In the case of `COC(=O)[C@@H]1[C@H]2C[C@@H]3c4[nH]c5ccccc5c4CCN3C[C@@H]2CC[C@@H]1O`, the Inhibition worked out at 20.93%.

For the compound `COc1cc(C)c2c(c1C=O)Oc1c(c(C)c(O)c3c1C(O)OC3=O)OC2=O` (stereo not given) [STICTIC ACID], the Inhibition amounted to 1.81%.

Take `C[C@@H]1C(=O)C[C@H]2C(C)(C)CCC[C@]2(C)[C@@]1(O)CCc1ccoc1`: the Inhibition is on record as -11.22%.

Consider `CCC1NC(=O)C(NC(=O)c2ncccc2O)C(C)OC(=O)C(c2ccccc2)NC(=O)C2CC(=O)CCN2C(=O)C(Cc2ccccc2)N(C)C(=O)C2CCCN2C1=O` (stereo not given), for which the Inhibition is 3.19%.

For `COC(=O)C1C2CC3c4[nH]c5cc(OC)ccc5c4CCN3CC2CC(OC(=O)CCc2cc(OC)c(OC)c(OC)c2)C1OC` (stereo not given), the Inhibition is 8.41%.

On to `COc1ccc2c(c1)O[C@H]1c3ccc(O)cc3OC[C@@H]21`, for which the Inhibition is reported as 7.33%.
